TDP1 cell noCPT = qHTS for Inhibitors of human tyrosyl-DNA phosphodiesterase 1 (TDP1): qHTS in cells in absence of CPT; 15% of 420,000 active; DT40 Tdp1-/- hTDP1 cells, no CPT, ATP luminescence, 48 h; AID 686978, 2013; Potency, µM (series often up to 46.2 µM), usual class: inhibitors; further: nearly all actives have a fitted effect of over 55% in size
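Growth kinetics read by CellTiter-Glo luminescence after ≥48 hr at 37 °C. Cells: DT40 Tdp1-/- stably carrying human TDP1, 400 per well, compound exposure in the absence of CPT (DMSO vehicle).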
HT1080-NT tox = qHTS for induction of synthetic lethality in tumor cells producing 2HG: qHTS for the HT-1080-NT fibrosarcoma cell line; Potency, µM (series often up to 46.1 µM), hits mostly cytotoxic; 1.6% of 360,000 active; HT-1080-NT fibrosarcoma viability, CellTiter-Glo ATP luminescence, 48 h; AID 686970, 2013;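 further: NT is the 2HG producing partner of a matched IDH1 knockdown line; nearly all actives have a fitted effect of over 55% in size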
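Fibrosarcoma NT cells, 750 per well in 5% FBS RPMI, were exposed to compound for 48 hours. Viability: CellTiter-Glo luminescence.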
KB-V1 cytotox = qHTS assay for MDR1-selective chemotherapeutics: Primary screen using the drug-selected MDR subline cells KB-V1; KB-V1 MDR cells viability, CellTiter-Glo, 72 h; Potency, µM (doses to about 46.1 µM), hits mostly cytotoxic; 3.4% of 400,000 active; AID 1347076, 2019; further: nearly all actives have a fitted effect of over 60% in size
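Cytotoxicity toward P-gp-expressing KB-V1 cells was determined as loss of CellTiter-Glo luminescence after 72 h at 37 degrees C. Compounds were tested in quantitative HTS format across a concentration range, with curves fitted to normalized data.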
DT40 TDP1 CPT = qHTS for Inhibitors of human tyrosyl-DNA phosphodiesterase 1 (TDP1): qHTS in cells in presence of CPT. chicken DT40 Tdp1-/-;hTDP1 cells + 20 nM CPT, ATP luminescence, 48 h. Potency, µM (series often up to 46.2 µM), hits mostly inhibitors. 12% of 420,000 active. AID 686979, 2013; further: nearly all actives have a fitted effect of over 55% in size
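Cell growth measured by CellTiter-Glo luminescence after a minimum 48 h, 37 C compound exposure with 20 nM CPT in Tdp1-knockout DT40 cells stably expressing hTDP1, seeded 400/well; qHTS titration format.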
KB-3-1 cytotox = qHTS assay for MDR1-selective chemotherapeutics: Primary screen using the parental adenocarcinoma cell KB-3-1; Potency, µM (titrated, usually from 46.1 µM), most hits filed as cytotoxic; KB-3-1 viability, CellTiter-Glo ATP luminescence, 72 h; 1.4% of 400,000 active; further: nearly all actives have a fitted effect of over 60% in size
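Cells are dispensed, compounds pinned in, plates held at 37 °C for 72 h, then CellTiter-Glo is added and luminescence read after 10 minutes. Cell line: parental KB-3-1 in phenol-red-free DMEM, 10% FBS.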
HT1080 IDH1KD tx = qHTS for induction of synthetic lethality in tumor cells producing 2HG: qHTS for the HT-1080-IDH1KD cell line | 2% of 360,000 active | AID 686971, 2013 | Potency, µM (series often up to 46.1 µM), actives largely listed as cytotoxic | HT-1080 IDH1 knockdown viability, ATP luminescence, 48 h
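% activity derives from luminescence (CellTiter-Glo), normalised to DMSO and no-cell wells. HT-1080-IDH1KD cells, 750/well, had 48 h compound exposure at 37 °C.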
Numbers stand for hits; – = inactive; ? = inconclusive; · = not tested or not shown. A selection: hits, their analogues and other compounds. The true share with any hit is near 19%. The call rests on the fitted dose curve; in most records, active means well fitted curve in the direction sought with a large enough effect; inconclusive means small, poorly fitted or top-dose-only effect, or another doubt; inactive means no such curve, though single readings can be large; an effect the other way counts as inactive or inconclusive.

SMILES	TDP1 cell noCPT	HT1080-NT tox	KB-V1 cytotox	DT40 TDP1 CPT	KB-3-1 cytotox	HT1080 IDH1KD tx
Cn1c(/C(C#N)=C/c2ccc(O)cc2)nc2ccccc21	–	–	–	?	–	–
Cc1ccc(CSCc2ccc(C(=O)NCCc3ccc(Cl)cc3)o2)cc1	?	·	–	?	–	·
COc1cc(-c2nc(Cn3nnc(C(=O)Nc4ccccc4C)c3C)c(C)o2)cc(OC)c1OC	?	·	–	–	–	·
Cc1ccc(CNc2ccc3c(c2)OCO3)cc1	21µM	?	?	?	?	?
Cc1ccc(-c2c[n+]3c(n2-c2ccccc2)SCC3)cc1	2.3µM	–	–	3.3µM	3.3µM	?
CCOC(=O)c1cnc2cc(-c3ccc(C(C)(C)C)cc3)nn2c1N	?	–	–	?	–	–
Cc1ccccc1-n1ccnc1SCC(=O)Nc1cccc(S(=O)(=O)NC2=NCCC2)c1	?	–	–	–	?	–
O=C(CN1C(=O)C2CC=CCC2C1=O)Nc1nc(-c2ccc(F)c(F)c2)cs1 (configuration not stated)	21µM	–	–	?	–	–
CCOC(=O)c1cn2nc(Oc3ccc(OC)cc3)ccc2n1	6.5µM	–	–	?	–	–
CCOC(=O)c1c(-c2cc(OC)c(OC)c(OC)c2)csc1NC(=O)c1ccccc1	18.4µM	–	?	?	?	–
Cn1c(-c2ccc3c(c2)OCO3)cnc1NCc1ccc(Cl)cc1	18µM	–	–	?	–	–
O=C1C=C(c2c(O)ccc3ccccc23)c2ccccc2C1=O	1.2µM	7.3µM	–	1.2µM	?	?
CCSC1=N/C(=C\c2ccccc2)C(=O)N1c1ccc(OC)cc1	20.6µM	–	–	?	–	–
O=C(CC1C(=O)NCCN1Cc1ccc(F)c(F)c1)NCCCn1ccnc1 (configuration not stated)	–	–	–	–	–	–
O=c1c2sc(-c3ccccc3)cc2nc2n1CCCCC2	11.6µM	–	11.6µM	–	–	–
COc1ccc(S(=O)(=O)N2CCN(c3nc(-c4cccnc4)nc4ccccc34)CC2)cc1	8.2µM	–	?	18µM	?	–
CCCCN(C(=O)c1ccc(NC(=O)C(C)C)cc1)c1ccccc1	–	–	–	–	–	–
O=c1ccc2ccccc2c2ccccc12	2.6µM	8.2µM	?	2.9µM	8.2µM	5.8µM
COc1cccc(-c2nn(C)c3sc(C(=O)N4CCN(c5cccc(C(F)(F)F)c5)CC4)cc23)c1	26µM	·	–	16µM	–	·
Cc1c(C=O)c2ccccc2n1CC(=O)NCc1ccc2c(c1)OCO2	–	–	–	–	–	–
Cc1cc(C)nc(SCc2nnc(SCC(=O)Nc3nccs3)n2C)n1	–	–	?	–	–	–
Cc1cccc(/C=N/NC(=O)c2cccc([N+](=O)[O-])c2)n1	20.6µM	–	–	18.4µM	–	–
CCOc1ccccc1-n1nnc(-c2nc(-c3ccccc3)no2)c1N	–	·	·	–	·	·
COc1ccc(CNC(=O)C[C@H]2C(=O)N(Cc3ccccc3)C[C@@H]2Cc2ccccc2)cc1	18.4µM	–	?	?	–	–
COc1ccc(C(CNC(=O)c2ccccc2C)N2CCCC2)cc1 (configuration not stated)	–	–	–	–	–	–
SMILES	TDP1 cell noCPT	HT1080-NT tox	KB-V1 cytotox	DT40 TDP1 CPT	KB-3-1 cytotox	HT1080 IDH1KD tx
CC(C)(C)C1=C(C#N)C(c2ccc3c(c2)OCO3)C(C#N)=C(N)O1 (configuration not stated)	–	–	–	?	–	–
Cc1nc2c(C(=O)NCCC(C)C)cnn2c(C)c1Cc1c(F)cccc1Cl	23.1µM	·	?	20.6µM	–	·
Cc1ccc(N2CC(c3nc4ccccc4n3C)CC2=O)cc1C (configuration not stated)	?	–	–	–	–	–
C=CC(=O)Nc1cc2c(Nc3ccc(F)c(Cl)c3)ncnc2cc1OCCCN1CCOCC1	4.7µM	·	·	5.3µM	·	·
Cc1ccccc1OCc1ccc(C(=O)N2CCOCC2)o1	–	–	?	–	–	–
O=C([O-])c1cc(-c2ccccc2)cc(-c2ccccc2)[n+]1CCc1ccc(Cl)cc1	6.51µM	?	–	4.61µM	?	?
O=C(NCc1ccccc1)c1cccn1-c1nnc(N2CCCCC2)s1	?	·	–	?	–	·
N#C/C(=C\C=C\c1ccccc1[N+](=O)[O-])C(=O)NCc1ccccc1	6.5µM	–	?	4.6µM	16µM	?
CCOc1ccc(N(CC)S(=O)(=O)N2CCCC(C(=O)Nc3ccc(OC)c(OC)c3)C2)cc1 (configuration not stated)	?	·	–	?	–	·
CCn1cc(C(=O)NCCc2ccc(OC)cc2)c(=O)c2ccc(C)nc21	23µM	–	–	?	–	–
NS(=O)(=O)c1ccc(NC(=O)CN2CCN(S(=O)(=O)/C=C/c3ccccc3)CC2)cc1	–	–	–	–	–	–
Cc1sc(NC(=O)CN2CCOCC2)nc1-c1ccc2c(c1)CCN2S(=O)(=O)c1ccccc1	9.2µM	?	4.11µM	20.6µM	?	?
O=C(N/N=C\c1ccc(Sc2ccccn2)o1)c1cccc(Br)c1	–	–	23µM	–	–	–
Cc1ccccc1-n1c(SCC(=O)c2c(N)n(C)c(=O)n(C)c2=O)nnc1-c1cccnc1	–	–	–	–	–	–
Cc1noc(C)c1COC(=O)c1cc(=O)[nH]c2ccccc12	–	–	5.8µM	–	?	–
Cc1nn(C)c2c1c(C(F)(F)F)cc(=O)n2CC(=O)NCc1ccccc1Cl	?	·	–	?	–	·
CCOC(=O)c1sc(NC(=O)CNCc2ccccn2)c(C(=O)OCC)c1C	26µM	–	–	?	?	–
Cc1ccccc1C(=O)c1cccn1CC(=O)NCc1ccc2c(c1)OCO2	–	–	–	–	–	–
COCCCn1c(SCC(=O)Nc2ccc(NC(C)=O)cc2)nc2sc3c(c2c1=O)CCC3	?	–	–	–	–	–
